From PubChem BioAssay (NCI)
Compounds without any hit were thinned out: in the full panel of roughly 83,000, 20% have a hit.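 Method: cells in 96-well plates; compound added at one concentration; 48 h incubation; percent growth measured; values under 10 scored active.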 Values without a mark were called inactive. Activity calls are given as the source filed them.

Assays:
Test in all cases: NCI-60 one-dose screen, 48 h (100 = growth as untreated, 0 = no growth, -100 = all killed)
Settings in all cases: 10 µM unless noted
K-562 leukemia = test system: K-562 leukemia
MALME-3M melanoma = test system: MALME-3M melanoma
MDA-MB-231 breast = test system: MDA-MB-231 breast
RXF 393 renal = test system: RXF 393 renal
SF-295 CNS = test system: SF-295 CNS
SF-539 CNS = test system: SF-539 CNS
UACC-257 melanoma = test system: UACC-257 melanoma
M14 melanoma = test system: M14 melanoma
HCT-15 colon = test system: HCT-15 colon
HT29 colon = test system: HT29 colon
SNB-75 CNS = test system: SNB-75 CNS
SNB-19 CNS = test system: SNB-19 CNS
U251 CNS = test system: U251 CNS
PC-3 prostate = test system: PC-3 prostate
SK-MEL-5 melanoma = test system: SK-MEL-5 melanoma
UACC-62 melanoma = test system: UACC-62 melanoma
LOX IMVI melanoma = test system: LOX IMVI melanoma
SK-MEL-28 melanoma = test system: SK-MEL-28 melanoma
SF-268 CNS = test system: SF-268 CNS

Row | Compound | growth (K-562 leukemia) | growth (MALME-3M melanoma) | growth (MDA-MB-231 breast) | growth (RXF 393 renal) | growth (SF-295 CNS) | growth (SF-539 CNS) | growth (UACC-257 melanoma) | growth (M14 melanoma) | growth (HCT-15 colon) | growth (HT29 colon) | growth (SNB-75 CNS) | growth (SNB-19 CNS) | growth (U251 CNS) | growth (PC-3 prostate) | growth (SK-MEL-5 melanoma) | growth (UACC-62 melanoma) | growth (LOX IMVI melanoma) | growth (SK-MEL-28 melanoma) | growth (SF-268 CNS)
1 | COc1ccc(CCN2COc3c([C@@H](C)CCC=C(C)C)ccc(C)c3C2)cc1OC | 13.1% | 48% | 57% | 63.9% | 43.1% | 80.5% | 48.1% | 11.5% | 29.5% | 8.29% (active) | 62.8% | 83.3% | 49.8% | 47.6% | 18.2% | 65.5% | 64.3% | – | –
2 | COc1cc2c(cc1I)-c1c(cc(OC)c(OC)c1OC)CC[C@@H]2NC(C)=O | 9.91% (active) | 72.4% | -6.61% (active) | 29.8% | -1.65% (active) | -30.6% (active) | 56.7% | -12.9% (active) | 9.35% (active) | 4.21% (active) | 27.7% | 28% | 17.3% | 27.2% | 2.44% (active) | 16.4% | 33.8% | 41.6% | –
3 | O=c1c2sc3ccccc3c2nnn1-c1ccc(F)c(Cl)c1 | 49.7% | 58% | 27.5% | 47.3% | 4.36% (active) | 65.4% | 64.1% | 74.7% | 56.7% | 69.9% | 39.5% | 61.1% | 59.1% | 54.8% | 67.3% | 78.4% | 58.1% | 72.7% | –
4 | O=C1C=CC(=O)N1CO | -29.9% (active) | 130% | 109% | 168% | 131% | 111% | 109% | 109% | 116% | 105% | 100% | 103% | 117% | 102% | 114% | 106% | 120% | 117% | 111%
5 | Oc1ccc(CCCCCCc2ccc(O)cc2)cc1 | 102% | 92.8% | 65.3% | 60.4% | 65.1% | 42% | 91.4% | 41.8% | 74.5% | 83.6% | 51.1% | – | 54.7% | 57.9% | 50.2% | 13.7% | 53.3% | 104% | 65.2%
6 | O=C(/C=C/c1cc([N+](=O)[O-])ccc1Cl)c1ccccc1 | 24.4% | 102% | 85.9% | 97.8% | 95.9% | 107% | 104% | 94.1% | 110% | 14.3% | 67.7% | 87.8% | 46% | 85.4% | 87.3% | 70.5% | -18.9% (active) | 104% | 94.8%
7 | COc1ccc(C(=O)C(CN(C)C)c2ccccc2)cc1 (stereo not given) | 12.6% | 45% | 33.4% | 18.6% | 54.3% | 14.2% | 2.45% (active) | -63% (active) | -49.3% (active) | 19.1% | 25.1% | 91.2% | 31.6% | 52.4% | 43.7% | 33.8% | 10.3% | -44.9% (active) | –
8 | CCCCOc1ncnc2nc[nH]c12 | 95.4% | 103% | 115% | 97.7% | 110% | 102% | 101% | 106% | 108% | 96.3% | 95.7% | 99.8% | 106% | 107% | 105% | 104% | 103% | 111% | –
